In the antibiotic and cytotoxicity screens of Wong et al. (2023) one finds cytotoxicity call data, which are given here for 63 compounds.

Out of some 39,000 compounds screened, about 1,500 (3.8%) were called active. Shown is part of a subset that was picked to be rich in actives.

The assay deals with HSkMC (human skeletal muscle cells). As to the kind of experiment: cytotoxicity call (relative viability < 0.9). Particulars: 10 µM.
For the compound `CO[C@@H]1[C@@H](O)[C@H](O)[C@H](O)[C@H](O)[C@@H]1O`, the cytotoxicity call was “inactive”.
With `CCOC(=O)c1c(CN2CCN(Cc3ccccc3)CC2)n(-c2ccccc2)c2cc(Br)c(OC)cc12`, the cytotoxicity call was “inactive”.
As for `COc1ccc(NC(=O)N(C)C[C@H]2OCCCC[C@@H](C)Oc3ccc(NC(=O)Nc4ccc5c(c4)OCO5)cc3C(=O)N([C@@H](C)CO)C[C@H]2C)cc1`, the cytotoxicity call is “inactive”.
The result for `COCC#Cc1cnc2c(c1)C(=O)N([C@H](C)CO)C[C@H](C)[C@H](CN(C)C(=O)Nc1ccccc1OC)O2` reads “inactive”.
Turning to `Cc1ccccc1-c1ccc2c(c1)O[C@@H](CN(C)C(=O)Nc1ccc(C(F)(F)F)cc1)[C@H](C)CN([C@H](C)CO)S2(=O)=O`, the cytotoxicity call is “inactive”.
The same measure for `C[C@H](CO)N1C[C@H](C)[C@H](CN(C)Cc2ccc(C(=O)O)cc2)OCCCC[C@H](C)Oc2ccc(NC(=O)C3CCCCC3)cc2C1=O`: “inactive”; for `COc1ccccc1S(=O)(=O)N(C)C[C@@H]1Oc2c(NC(=O)Nc3cccc4ccccc34)cccc2C(=O)N([C@@H](C)CO)C[C@H]1C`: “inactive”.
The result for `CC(C)NC(=O)N(C)C[C@@H]1Oc2c(NC(=O)NC3CCCCC3)cccc2C(=O)N([C@@H](C)CO)C[C@@H]1C` reads “inactive”; that for `C[C@H]1CN([C@@H](C)CO)C(=O)c2cc(NC(=O)Nc3ccc(F)cc3)ccc2O[C@@H]1CN(C)C(=O)Nc1cccc2ccccc12`, “inactive”; that for `NCc1ccc(S(N)(=O)=O)cc1`, “inactive”.
The same measure for `O=C(NCCO)c1cc2ccccc2oc1=O`: “inactive”; for `C[C@@H]1CN([C@H](C)CO)C(=O)c2cc(NS(=O)(=O)c3ccc(Cl)cc3)ccc2O[C@H]1CN(C)Cc1ccc(Cl)c(Cl)c1`: “inactive”; for `OCc1ccccc1-n1cncn1`: “inactive”.
Consider `COc1ccc(S(=O)(=O)Nc2ccc3c(c2)C(=O)N([C@H](C)CO)C[C@H](C)[C@@H](CN(C)Cc2ccc(C(F)(F)F)cc2)OCCCC[C@@H](C)O3)cc1`, for which the cytotoxicity call was “active”.
In the case of `COc1ccccc1-c1cnc2c(c1)C(=O)N([C@H](C)CO)C[C@@H](C)[C@H](CN(C)C(=O)c1ccncc1)O2`, the cytotoxicity call was “inactive”.
As to `C[C@H](CO)N1C[C@H](C)[C@H](CN(C)CC2CCCCC2)OCCCC[C@H](C)Oc2ccc(NC(=O)c3ccncc3)cc2C1=O`, the cytotoxicity call is “inactive”.
The same measure for `CC(C)NC(=O)Nc1ccc2c(c1)C(=O)N([C@@H](C)CO)C[C@H](C)[C@@H](CN(C)S(=O)(=O)c1ccccc1)O2`: “inactive”.
As to `CC(C)(C)c1cc(NC(=O)Nc2ccc(Oc3ccnc4nc(O)cnc34)cc2F)n(-c2ccccc2)n1`, the cytotoxicity call is “active”.
The same measure for `COc1ccc(S(=O)(=O)N(C)C[C@@H]2Oc3ccc(NC(=O)Nc4ccc(Cl)c(Cl)c4)cc3CC(=O)N([C@@H](C)CO)C[C@@H]2C)cc1Cl`: “active”; for `C[C@H]1CN([C@@H](C)CO)C(=O)c2ccccc2-c2ccccc2CO[C@@H]1CN(C)C(=O)Nc1cccc(F)c1`: “inactive”; for `C[C@@H]1CN([C@@H](C)CO)C(=O)c2cccc(NC(=O)Nc3ccc(F)cc3)c2O[C@H]1CN(C)Cc1ccc(C(F)(F)F)cc1`: “inactive”.
As to `Cc1ccc(S(=O)(=O)N(C)C[C@H]2OCCCC[C@@H](C)Oc3ccc(NC(=O)Nc4ccc(F)cc4)cc3C(=O)N([C@@H](C)CO)C[C@H]2C)cc1`, the cytotoxicity call is “inactive”.
With `COC(=O)C1(C)CCCC2(C)c3ccc(O)c(C(C)C)c3CCC12` (stereo not drawn), the cytotoxicity call was “active”.
The result for `CO[C@@H](CN(C)S(=O)(=O)c1cccc(Cl)c1)[C@@H](C)CN([C@H](C)CO)S(=O)(=O)c1ccc(Cl)cc1` reads “inactive”; that for `COc1ccc(S(=O)(=O)Nc2ccc3c(c2)C(=O)N([C@@H](C)CO)C[C@H](C)[C@H](CN(C)Cc2ccc(C(F)(F)F)cc2)OCCCC[C@@H](C)O3)cc1`, “inactive”; that for `Cc1ncc(NC(=O)c2cccc(C(F)(F)F)c2)cc1-c1cnc(OC2CCOCC2)c(N2CCOCC2)c1`, “inactive”.
Consider `C[C@H]1CN([C@@H](C)CO)C(=O)c2c(c3ccccc3n2C)-c2ccccc2CO[C@@H]1CN(C)Cc1ccc(-c2ccccc2)cc1`, for which the cytotoxicity call is “inactive”.
The result for `CNCC1CCOCC1` reads “inactive”.
The same measure for `C[C@@H]1CN([C@H](C)CO)C(=O)c2cccc(NC(=O)Nc3ccc(C(F)(F)F)cc3)c2O[C@@H]1CN(C)Cc1ccc2c(c1)OCO2`: “inactive”; for `COc1ccc(S(=O)(=O)Nc2ccc3c(c2)C(=O)N([C@@H](C)CO)C[C@@H](C)[C@H](CN(C)C(=O)NC(C)C)O3)cc1`: “inactive”; for `Cc1noc(C)c1S(=O)(=O)N(C)C[C@@H]1OCCCC[C@@H](C)Oc2ccc(NC(=O)Nc3ccc(F)cc3)cc2C(=O)N([C@@H](C)CO)C[C@H]1C`: “inactive”.
The same measure for `COCC(=O)N(C)C[C@H]1Oc2cc(C#C[C@H](C)O)ccc2S(=O)(=O)N([C@@H](C)CO)C[C@@H]1C`: “inactive”.
With `C[C@@H]1CN([C@H](C)CO)C(=O)Cc2cc(NC(=O)Nc3ccc(C(F)(F)F)cc3)ccc2O[C@@H]1CN(C)Cc1ccc(Cl)c(Cl)c1`, the cytotoxicity call was “active”.
Turning to `C[C@@H]1CCCCO[C@H](CN(C)Cc2ccncc2)[C@@H](C)CN([C@H](C)CO)C(=O)c2cc(NC(=O)NC3CCCCC3)ccc2O1`, the cytotoxicity call is “inactive”.
The result for `C[C@@H]1CN([C@H](C)CO)C(=O)c2cc(NS(=O)(=O)c3ccc(F)cc3)ccc2O[C@@H]1CN(C)Cc1ccc(Cl)c(Cl)c1` reads “inactive”; that for `COc1ccc(S(=O)(=O)Nc2ccc3c(c2)C(=O)N([C@H](C)CO)C[C@@H](C)[C@@H](CN(C)Cc2ccc(C(F)(F)F)cc2)OCCCC[C@H](C)O3)cc1`, “inactive”; that for `Cc1noc(C)c1NC(=O)Nc1ccc2c(c1)C(=O)N([C@@H](C)CO)C[C@H](C)[C@H](CN(C)C(=O)Nc1ccccc1)OCCCC[C@H](C)O2`, “inactive”.
The same measure for `C[C@H]1CCCCO[C@@H](CN(C)Cc2ccc(C(F)(F)F)cc2)[C@@H](C)CN([C@@H](C)CO)C(=O)c2cc(NC(=O)Nc3ccccc3)ccc2O1`: “active”; for `Nc1ccc(/C=C/C(=O)NCc2cc3cc(-c4ccc(C(=O)N5CCC(F)(F)CC5)cc4)cc(-c4ccc(F)cc4)c3o2)cn1`: “active”; for `Cc1ccccc1-c1ccc2c(c1)O[C@H](CN(C)C(=O)Nc1ccc(C(F)(F)F)cc1)[C@H](C)CN([C@@H](C)CO)S2(=O)=O`: “inactive”.
The same measure for `CN(C)c1nc(SCCO)nc(N(C)C)n1`: “inactive”; for `O=C(Nc1ccc(Oc2ccc(Cl)cc2)c(Cl)c1)c1cc(I)cc(I)c1O`: “active”.
For `C[C@@H]1CN([C@H](C)CO)C(=O)c2cc(NC(=O)NC3CCCCC3)ccc2O[C@@H](C)CCCCO[C@@H]1CN(C)Cc1ccc2c(c1)OCO2`, the cytotoxicity call was “inactive”.
The same measure for `O=C(C[C@@H]1CC[C@@H]2[C@H](COC[C@@H](O)CN2S(=O)(=O)c2ccccc2)O1)N[C@@H]1CCN(Cc2ccccc2)C1`: “inactive”.
As to `O=C(O)c1ccc(C(=O)O)nc1`, the cytotoxicity call is “inactive”.
Take `C[C@H]1CN([C@@H](C)CO)C(=O)c2cc(NC(=O)C3CC3)ccc2O[C@H]1CN(C)S(=O)(=O)c1ccc(Cl)cc1`: the cytotoxicity call was “inactive”.
With `C[C@@H]1CN([C@H](C)CO)C(=O)c2cccc(NC(=O)Nc3ccc(C(F)(F)F)cc3)c2O[C@@H]1CN(C)Cc1ccccc1`, the cytotoxicity call was “inactive”.
The same measure for `C[C@@H]1CCCCO[C@@H](CN(C)Cc2ccc(C(F)(F)F)cc2)[C@@H](C)CN([C@H](C)CO)C(=O)c2cc(NS(=O)(=O)c3ccc(Cl)cc3)ccc2O1`: “inactive”.
For `C[C@@H]1CCCCO[C@@H](CN(C)C(=O)Nc2cccc3ccccc23)[C@H](C)CN([C@@H](C)CO)C(=O)c2cc(NC(=O)NC3CCCCC3)ccc2O1`, the cytotoxicity call was “inactive”.
The result for `Cc1noc(C)c1S(=O)(=O)N(C)C[C@@H]1Oc2ccc(NC(=O)Cn3cnnn3)cc2C(=O)N([C@@H](C)CO)C[C@@H]1C` reads “inactive”; that for `CC[N+](CC)(CC)CCOc1ccc(/C=C/c2ccccc2)cc1`, “inactive”; that for `C[C@@H]1CCCCO[C@@H](CN(C)Cc2ccc(C(F)(F)F)cc2)[C@H](C)CN([C@H](C)CO)C(=O)c2cc(NC(=O)c3ccccc3)ccc2O1`, “inactive”.
The same measure for `C[C@H]1CN([C@@H](C)CO)C(=O)c2c(c3ccccc3n2C)-c2ccccc2CO[C@H]1CN(C)C(=O)c1cc(Cl)cc(Cl)c1`: “inactive”; for `C[C@@H]1CN([C@@H](C)CO)C(=O)c2cc(NC(=O)C3CC3)ccc2O[C@H]1CN(C)C(=O)Nc1ccc2c(c1)OCO2`: “inactive”.
For `CC1C=CC=CC=CC=CC=CC=CC=CC(OC2OC(C)C(O)C(N)C2O)CC(O)C(C(=O)O)C(O)CC(=O)CC(O)CC(O)CC(O)CC(=O)CCCC(=O)CC(=O)OC1C(C)CC(C)C(O)CC(=O)c1ccc(N)cc1` (stereo not drawn), the cytotoxicity call is “active”.
The result for `COc1ccc(S(=O)(=O)N(C)C[C@@H]2Oc3c(NC(=O)NC(C)C)cccc3C(=O)N([C@H](C)CO)C[C@@H]2C)cc1` reads “inactive”; that for `CC1CCC2(C(=O)O)CCC3(C)C(=CCC4C5(C)CCC(O)C(C)(C)C5CCC43C)C2C1C` (stereo not drawn), “active”.
With `CC(C)NC(=O)N(C)C[C@@H]1Oc2ccc(NS(=O)(=O)c3ccc(Cl)cc3)cc2CC(=O)N([C@H](C)CO)C[C@@H]1C`, the cytotoxicity call is “inactive”.
The result for `COc1ccc2c3c([nH]c2c1)[C@@H](CO)N(C[C@]13CCN(CC1)Cc1nccs1)C(=O)C1CCOCC1` reads “inactive”.
The result for `CC(C)NC(=O)Nc1ccc2c(c1)C(=O)N([C@H](C)CO)C[C@@H](C)[C@H](CN(C)S(C)(=O)=O)OCCCC[C@@H](C)O2` reads “inactive”.
For `C[C@H]1CC=CC[C@H](c2ccc3c(c2)OCO3)NC(=O)[C@@H](Cc2ccccc2)N(C)C(=O)c2ccccc2O1`, the cytotoxicity call is “active”.
For `C[C@@H]1CCCCO[C@@H](CN(C)CC2CCCCC2)[C@@H](C)CN([C@@H](C)CO)C(=O)c2cc(NC(=O)CCCN(C)C)ccc2O1`, the cytotoxicity call was “inactive”.
The same measure for `c1ccc(Nc2ncnc3cc(-c4ccccc4)sc23)cc1`: “inactive”.
